Consider 35 sequences from paper PMC13541613, “GHT-SELEX demonstrates unexpectedly high intrinsic sequence specificity and complex DNA binding of many human transcription factors”.

Common to all, as to experiment: HT-SELEX; 20 mM HEPES pH 7, 140 mM KCl, 5 mM NaCl, 1 mM K2HPO4, 2 mM MgSO4, 100 uM EGTA, ZnSO4, 0.1% Tween20; room temperature, 1 h; high values mean tight binding
Holding throughout (conditions): protein: ivt; tags: eGFP (N-terminal); dsDNA, one strand shown

For one assay, the target named is ZNF721 full-length (Homo sapiens, UniProt Q8TF20-2 1-923). An outline of the steps:
(§1)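 In HEPES/KCl low-stringency buffer with Tween20, a bead-immobilised tagged transcription factor (full-length or DNA-binding-domain fragment, from HEK293 lysate or cell-free extract) was incubated with a randomized 40-base DNA library for 1 h at room temperature. DNA retained after washing was heat-eluted, amplified by PCR over successive cycles and Illumina-sequenced, giving ~3 million 60 bp reads per sample. The reported binding signal, a relative k-mer count in those selected reads, rises with tighter binding.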

For the next assay, the target named is ZNF721 DBD1 (Homo sapiens, UniProt Q8TF20-2 29-461). An outline of the steps: as §1
Sequence of ZNF721 DBD1 (Q8TF20 17-449): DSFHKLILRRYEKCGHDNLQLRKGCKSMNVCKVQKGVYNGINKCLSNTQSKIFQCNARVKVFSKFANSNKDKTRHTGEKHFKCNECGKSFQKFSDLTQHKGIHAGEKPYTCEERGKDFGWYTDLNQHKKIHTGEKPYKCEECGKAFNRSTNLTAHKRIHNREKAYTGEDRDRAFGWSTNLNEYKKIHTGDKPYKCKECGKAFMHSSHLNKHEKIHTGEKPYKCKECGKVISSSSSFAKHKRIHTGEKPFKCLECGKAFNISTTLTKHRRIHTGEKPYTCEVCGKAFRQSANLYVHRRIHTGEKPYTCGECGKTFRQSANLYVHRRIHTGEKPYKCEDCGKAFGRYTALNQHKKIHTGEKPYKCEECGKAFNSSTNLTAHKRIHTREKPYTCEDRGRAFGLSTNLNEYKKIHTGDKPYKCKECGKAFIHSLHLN
The target in another assay is ZNF721 DBD2 (Homo sapiens, UniProt Q8TF20-2 395-923). In a few lines:
as §1

Sequence of ZNF721 DBD2 (Q8TF20 383-911): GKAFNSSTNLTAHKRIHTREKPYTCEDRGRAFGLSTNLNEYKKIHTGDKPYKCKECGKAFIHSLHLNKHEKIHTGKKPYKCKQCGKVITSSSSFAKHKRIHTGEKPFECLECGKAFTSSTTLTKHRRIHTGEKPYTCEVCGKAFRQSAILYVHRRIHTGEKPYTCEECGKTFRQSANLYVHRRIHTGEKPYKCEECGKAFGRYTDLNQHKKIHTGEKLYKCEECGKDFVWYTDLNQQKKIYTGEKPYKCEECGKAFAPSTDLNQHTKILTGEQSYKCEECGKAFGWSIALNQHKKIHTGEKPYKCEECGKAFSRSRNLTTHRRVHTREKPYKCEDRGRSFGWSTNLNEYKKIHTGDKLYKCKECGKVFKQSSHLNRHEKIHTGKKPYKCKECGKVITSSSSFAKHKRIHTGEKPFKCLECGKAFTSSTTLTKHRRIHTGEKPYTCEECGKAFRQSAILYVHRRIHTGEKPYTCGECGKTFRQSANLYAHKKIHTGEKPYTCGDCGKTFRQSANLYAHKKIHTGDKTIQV
Sequence of ZNF721 full-length (Q8TF20 other isoform, or with tags, fused parts or gaps): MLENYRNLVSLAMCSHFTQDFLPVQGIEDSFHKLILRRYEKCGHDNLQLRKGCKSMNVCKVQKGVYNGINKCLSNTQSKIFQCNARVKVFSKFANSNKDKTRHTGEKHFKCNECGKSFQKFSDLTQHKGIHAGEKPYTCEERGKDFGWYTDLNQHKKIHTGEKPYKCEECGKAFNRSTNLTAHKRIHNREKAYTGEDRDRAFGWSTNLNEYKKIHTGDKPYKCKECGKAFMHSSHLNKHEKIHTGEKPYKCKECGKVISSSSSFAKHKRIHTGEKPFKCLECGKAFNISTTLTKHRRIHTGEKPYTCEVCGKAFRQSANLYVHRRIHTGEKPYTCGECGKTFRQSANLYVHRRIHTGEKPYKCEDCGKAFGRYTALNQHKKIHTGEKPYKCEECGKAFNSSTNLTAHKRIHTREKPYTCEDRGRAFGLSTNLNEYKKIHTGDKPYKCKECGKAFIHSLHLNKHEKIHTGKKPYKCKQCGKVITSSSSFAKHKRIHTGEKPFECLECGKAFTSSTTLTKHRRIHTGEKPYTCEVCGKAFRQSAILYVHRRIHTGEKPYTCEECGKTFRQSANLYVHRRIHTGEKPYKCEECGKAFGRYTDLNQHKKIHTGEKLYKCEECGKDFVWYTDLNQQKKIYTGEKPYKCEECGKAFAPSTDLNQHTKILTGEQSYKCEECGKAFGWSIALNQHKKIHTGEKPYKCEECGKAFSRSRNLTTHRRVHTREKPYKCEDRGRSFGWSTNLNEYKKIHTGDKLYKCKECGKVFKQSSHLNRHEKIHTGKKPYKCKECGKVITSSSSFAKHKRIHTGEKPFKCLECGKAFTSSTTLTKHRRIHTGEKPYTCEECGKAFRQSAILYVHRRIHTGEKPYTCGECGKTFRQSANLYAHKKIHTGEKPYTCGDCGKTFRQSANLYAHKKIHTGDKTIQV

TAAAAAAACA: the binding signal with ZNF721 full-length was found to be 0.162 relative 10-mer count; with ZNF721 DBD1, 0.00234 relative 10-mer count; in the assay with ZNF721 DBD2, 0.134 relative 10-mer count.
The like results for CACACCCACC were, in that order, 0.135 relative 10-mer count, 0.00651 relative 10-mer count and 0.00695 relative 10-mer count.
Regarding CACCCCCGCC, the binding signal is 0.193 relative 10-mer count with ZNF721 full-length, 0.00683 relative 10-mer count with ZNF721 DBD1 and 0.00288 relative 10-mer count with ZNF721 DBD2.
Take CCCCGCCCGC: the binding signal came to 0.115 relative 10-mer count with ZNF721 full-length, 0.00417 relative 10-mer count in the assay with ZNF721 DBD1 and 0.0018 relative 10-mer count in the assay with ZNF721 DBD2.
The like results for CAACAAAGCA were, in that order, 0.126 relative 10-mer count, 0.00101 relative 10-mer count and 0.145 relative 10-mer count.
On the same counts, the results for ACCCCCACCC are 0.267 relative 10-mer count, 0.0108 relative 10-mer count and 0.0036 relative 10-mer count.
As for AACAAAAAAA, the binding signal with ZNF721 full-length stood at 0.116 relative 10-mer count; with ZNF721 DBD1, 0.0078 relative 10-mer count; in the assay with ZNF721 DBD2, 0.069 relative 10-mer count.
On the same counts, the results for AACCCCACCC are 0.141 relative 10-mer count, 0.00294 relative 10-mer count and 0.00156 relative 10-mer count.
On the same counts, the results for AAAAGCAGTC are 0.111 relative 10-mer count, 0.00225 relative 10-mer count and 0.105 relative 10-mer count.
Take ACCACCCCAC: the binding signal with ZNF721 full-length came to 0.201 relative 10-mer count; in the assay with ZNF721 DBD1 it was 0.0072 relative 10-mer count; with ZNF721 DBD2, 0.00479 relative 10-mer count.
On the same counts, the results for GGGTGGGTGA are 0.104 relative 10-mer count, 0.00505 relative 10-mer count and 0.0012 relative 10-mer count.
On the same counts, the results for GCCCCACCAC are 0.137 relative 10-mer count, 0.00555 relative 10-mer count and 0.00743 relative 10-mer count.
On the same counts, the results for CGCCCACCCC are 0.23 relative 10-mer count, 0.00913 relative 10-mer count and 0.00252 relative 10-mer count.
CCCTCCCCCA: the binding signal with ZNF721 full-length worked out at 0.192 relative 10-mer count; with ZNF721 DBD1 it was 0.00881 relative 10-mer count; with ZNF721 DBD2, 0.00839 relative 10-mer count.
On the same counts, the results for ACGCTTCATA are 0.122 relative 10-mer count, 0.2 relative 10-mer count and 0.00108 relative 10-mer count.
On the same counts, the results for ACAAAAAAAA are 0.179 relative 10-mer count, 0.0167 relative 10-mer count and 0.0899 relative 10-mer count.
CCGACCCACC: the figures for the binding signal with ZNF721 full-length, in the assay with ZNF721 DBD1 and with ZNF721 DBD2 were 0.115 relative 10-mer count, 0.00367 relative 10-mer count and 0.00467 relative 10-mer count, respectively.
On to CCCCCCAGCC, for which the values for the binding signal in the assay with ZNF721 full-length, with ZNF721 DBD1 and with ZNF721 DBD2 were 0.118 relative 10-mer count, 0.00505 relative 10-mer count and 0.00228 relative 10-mer count, respectively.
Regarding ACGCCCCACC, the binding signal with ZNF721 full-length was 0.11 relative 10-mer count; with ZNF721 DBD1, 0.00271 relative 10-mer count; with ZNF721 DBD2 it was 0.00431 relative 10-mer count.
The like results for TGTGTATGAA were, in that order, 0.169 relative 10-mer count, 0.203 relative 10-mer count and 0.00228 relative 10-mer count.
Consider CCCCTCCCGC, for which the values for the binding signal in the assay with ZNF721 full-length, with ZNF721 DBD1 and in the assay with ZNF721 DBD2 were 0.137 relative 10-mer count, 0.00665 relative 10-mer count and 0.00635 relative 10-mer count, respectively.
Turning to CACCCCACCC, the binding signal in the assay with ZNF721 full-length was determined as 0.31 relative 10-mer count; in the assay with ZNF721 DBD1, 0.012 relative 10-mer count; in the assay with ZNF721 DBD2 it was 0.0036 relative 10-mer count.
On the same counts, the results for CAGGGTGGGG are 0.111 relative 10-mer count, 0.00399 relative 10-mer count and 0.00384 relative 10-mer count.
The like results for CCCGACCCCA were, in that order, 0.112 relative 10-mer count, 0.00399 relative 10-mer count and 0.0012 relative 10-mer count.
In the case of CCTCCCCCCG, the binding signal in the assay with ZNF721 full-length came to 0.143 relative 10-mer count; in the assay with ZNF721 DBD1, 0.00541 relative 10-mer count; with ZNF721 DBD2 it was 0.00348 relative 10-mer count.
The like results for ACCCCGACCC were, in that order, 0.102 relative 10-mer count, 0.00284 relative 10-mer count and 0.0012 relative 10-mer count.
The like results for ACAGCGTTAC were, in that order, 0.102 relative 10-mer count, 0.00105 relative 10-mer count and 0.207 relative 10-mer count.
For the sequence CCACGACCCC, the binding signal in the assay with ZNF721 full-length was found to be 0.118 relative 10-mer count; in the assay with ZNF721 DBD1 it was 0.00344 relative 10-mer count; with ZNF721 DBD2, 0.003 relative 10-mer count.
On the same counts, the results for CCACACCCCA are 0.124 relative 10-mer count, 0.00472 relative 10-mer count and 0.00503 relative 10-mer count.
For AAAAAAAAAA, the binding signal stood at 0.186 relative 10-mer count with ZNF721 full-length, 0.0189 relative 10-mer count with ZNF721 DBD1 and 0.0538 relative 10-mer count with ZNF721 DBD2.
On the same counts, the results for CATCCCACCC are 0.138 relative 10-mer count, 0.00527 relative 10-mer count and 0.00563 relative 10-mer count.
As to CCCACCCACC, the binding signal in the assay with ZNF721 full-length came to 0.425 relative 10-mer count; with ZNF721 DBD1, 0.0187 relative 10-mer count; with ZNF721 DBD2 it was 0.00899 relative 10-mer count.
On the same counts, the results for GCATACCCAC are 0.132 relative 10-mer count, 0.00899 relative 10-mer count and 0.154 relative 10-mer count.
Turning to CCCACCCAGC, the binding signal in the assay with ZNF721 full-length worked out at 0.106 relative 10-mer count; in the assay with ZNF721 DBD1, 0.00307 relative 10-mer count; with ZNF721 DBD2 it was 0.003 relative 10-mer count.
As for CCTCCCCCAC, the binding signal was determined as 0.216 relative 10-mer count in the assay with ZNF721 full-length, 0.01 relative 10-mer count with ZNF721 DBD1 and 0.00767 relative 10-mer count with ZNF721 DBD2.
